Screens (PubChem)
HT1080NT lethal – qHTS for induction of synthetic lethality in tumor cells producing 2HG: qHTS for the HT-1080-NT fibrosarcoma cell line | HT-1080-NT fibrosarcoma viability, CellTiter-Glo ATP luminescence, 48 h | Potency, µM (titrated, usually from 46.1 µM), actives largely listed as cytotoxic | actives 1.6% (n = 360,000) | AID 686970, 2013;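 note: NT is the 2HG producing partner of a matched IDH1 knockdown line; nearly all actives have a fitted effect of over 55% in size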
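Viability of the 2HG-overproducing fibrosarcoma line after 48 hours of compound exposure at 37 degrees C was determined by luminescence with CellTiter-Glo, and concentration-effect curves were then fitted and categorized.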
IL1B secr inh – qHTS for Inhibitors of Inflammasome Signaling: IL-1-beta AlphaLISA Primary Screen. activity change, % at 57.5 µM. AID 743279, 2014. THP-1 LPS/ATP IL-1B secretion, AlphaLISA, 16 h; stronger effect = lower value. actives 4.7% (n = 360,000); in the data active = activity change below about -50%; inconclusive = mostly about -30% to -49%
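Secreted IL-1B measured by AlphaLISA bead assay after 16 h compound exposure of THP-1 cells; compounds (final up to 57.5 uM) added 1 h before LPS (250 ng/mL) and ATP (1.25 mM) stimulation; lower signal means less secretion.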
TDP1 cell CPT – qHTS for Inhibitors of human tyrosyl-DNA phosphodiesterase 1 (TDP1): qHTS in cells in presence of CPT; chicken DT40 Tdp1-/-;hTDP1 cells + 20 nM CPT, ATP luminescence, 48 h; Potency, µM (top dose mostly 46.2 µM), actives largely listed as inhibitors; actives 12% (n = 420,000); AID 686979, 2013; note: nearly all actives have a fitted effect of over 55% in size
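Chicken DT40 Tdp1-/- cells stably complemented with human TDP1 were seeded at 400 cells/well in medium containing 20 nM camptothecin, exposed to pin-transferred compounds, and grown at 37 °C for at least 48 hr. Viability was read as ATP luminescence.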
HT1080 IDH1KD tx – qHTS for induction of synthetic lethality in tumor cells producing 2HG: qHTS for the HT-1080-IDH1KD cell line; HT-1080 IDH1 knockdown viability, ATP luminescence, 48 h; Potency, µM (top dose mostly 46.1 µM), most hits filed as cytotoxic; actives 2% (n = 360,000); AID 686971, 2013
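Assay cells: HT-1080 with IDH1 knockdown, 750 per well, RPMI/5% FBS. Exposure: 48 h at 37 °C following 2 h pre-incubation. Read: CellTiter-Glo luminescence; fitted concentration-response, curve class assigned.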
TDP1 cell noCPT – qHTS for Inhibitors of human tyrosyl-DNA phosphodiesterase 1 (TDP1): qHTS in cells in absence of CPT. actives 15% (n = 420,000). AID 686978, 2013. DT40 Tdp1-/- hTDP1 cells, no CPT, ATP luminescence, 48 h. Potency, µM (doses to about 46.2 µM), usual class: inhibitors; note: nearly all actives have a fitted effect of over 55% in size
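Chicken DT40 Tdp1-/- cells complemented with human TDP1, screened without camptothecin (DMSO vehicle only), 400 cells/well. Compounds pin-transferred, cells incubated at 37 °C for at least 48 hr. Growth read as ATP-dependent luminescence (CellTiter-Glo, 30 min at RT).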
A number is an active result; – = inactive; ? = inconclusive; · = no result shown; [ ] = dose if it differs, or a comment. Rows were chosen to be rich in hits. Some 19% of all compounds tested hit in one or more screens of this group. Unless noted, calls come from the whole dose curve; as a rule, active = well fitted curve in the direction sought with a large enough effect; inconclusive = small, poorly fitted or top-dose-only effect, or another doubt; inactive = no such curve, though single readings can be large; an effect the other way counts as inactive or inconclusive.

SMILES	HT1080NT lethal	IL1B secr inh	TDP1 cell CPT	HT1080 IDH1KD tx	TDP1 cell noCPT
C[n+]1ccccc1/C=C/c1cc(Br)ccc1O	–	–	–	–	–
Clc1ccc(C(c2ccccc2)N2CCN(c3ccccn3)CC2)cc1 (stereo unspecified)	–	–	?	–	18µM
CCOC(=O)c1c(NC(=O)CSc2cn(CCNC(=O)c3ccccc3F)c3ccccc23)sc2c1CCCC2	·	·	16µM	·	16µM
Cc1cc2cc(C(c3nnnn3Cc3ccco3)N3CCCCC3)c(=O)[nH]c2cc1C (stereo unspecified)	–	–	–	–	–
O=C1CN(C(=O)c2ccc(S(=O)(=O)N3CCCC3)cc2)C(c2ccccc2)c2cc(Cl)ccc2N1 (stereo unspecified)	·	·	?	·	21µM
COc1ccc(CNC(=S)Nc2ccccc2)cc1	–	–	–	–	–
O=C(CN1CCN(c2ccccc2O)CC1)Nc1ccccc1C(=O)NCCc1ccccc1	–	–	23µM	–	16µM
O=C(NCc1ccccc1)C(c1c(F)cccc1Cl)N(C(=O)c1csnn1)C1CC1 (stereo unspecified)	–	–	?	–	?
CC(C)(C)c1ccc(NC(=O)N2CCCN(c3c(Cl)cncc3Cl)CC2)cc1	?	-65	16µM	–	7.3µM
Clc1ccc(SCCOCCN2CCc3ccccc3C2)cc1	23µM	?	?	?	?
c1ccc2cc(OCCCn3ccnc3)ccc2c1	–	?	–	–	?
Cc1cc(NC(=O)c2ccccc2F)n(-c2nc3ccccc3[nH]2)n1	?	–	?	–	?
COc1cc(-c2ccc(NC(=O)CN3CCC(C)CC3)c(OC)c2)ccc1NC(=O)CN1CCC(C)CC1	–	–	23.1µM	–	18.4µM
CC1=C(C(=O)Nc2ccc(CC(=O)NCc3ccc(OC(C)C)cc3)cc2)SCCO1	?	–	0.164µM	?	0.184µM
CC(=O)N(c1ccc(C)cc1)S(=O)(=O)c1ccc(Cl)cc1	–	–	–	–	–
CCOC(=O)c1ccc(NC(=O)Cn2cc(C(=O)c3ccc(Cl)cc3)c(=O)c3ccc(C)nc32)cc1	·	·	4.61µM	·	3.26µM
COCCn1c(=O)c2c(nc3n2CC(C)CN3CCc2ccccc2)n(C)c1=O (stereo unspecified)	–	–	?	–	?
COc1cc(CNS(=O)(=O)c2ccc3c(c2)CC(C)N3C(C)=O)cc(OC)c1OC (stereo unspecified)	–	–	10.3µM	–	?
CCCN(CCC)c1nc(N)c(C#N)c(CC#N)c1C#N	–	–	14.6µM	–	23.1µM
c1ccc(-c2cn(C[C@H]3CC[C@@H]([C@@H]4CC[C@H](Cn5cc(-c6ccccc6)nn5)O4)O3)nn2)cc1	–	–	26µM	–	?
CC[C@@](C)(NS(=O)(=O)OCC(Cl)(Cl)Cl)c1ccccc1	–	–	–	–	?
CCN1C(=O)[C@H]2[C@H]3CN=C(SCC4CC4)N3[C@@](Cc3ccccc3)(C(=O)OC)[C@H]2C1=O	–	–	–	–	?
CC(C)N=C(N)N=C(N)Nc1ccc(Cl)cc1	?	?	25.9µM	?	9.2µM
CC(C)Cn1cnc2c(Sc3c([N+](=O)[O-])ncn3C)nc(N)nc21	–	-101	?	–	?
CCOc1ccccc1NC(=O)c1nnn(CC(=O)Nc2ccc(OC)c(OC)c2)c1N	·	·	–	·	–
CCC(CC)NC(=O)CO/N=C/c1ccccc1OC(F)F	–	–	–	–	–
Cc1ccc(C)c(NC(=S)N(CCN(C)C)C(C)c2ccccn2)c1 (stereo unspecified)	–	–	–	–	–
COC(=O)c1ccc(CSc2nc(C)nc3sc(C)c(C)c23)o1	–	–	14.6µM	?	10.3µM
COC(=O)CC1C(=O)NCCN1C(=S)Nc1ccccc1Cl (stereo unspecified)	–	–	–	–	–
CC(C)(C)N=C1NN=C(c2ccc(S(=O)(=O)N3CCCCC3)cc2)CS1	–	–	16µM	–	?
